According to PubChem BioAssay (Tox21):
Values joined by “and” are separate entries in the source; they are usually repeats but may differ in a detail not shown here. Equal values may be shown once. Some structures have more than one record in an assay (separate samples or runs), and their calls can disagree. Active and inactive are the calls of the source. Unless noted, calls come from the whole dose curve.

How the values were obtained:
[1] = qHTS assay to identify small molecule antagonists of the thyroid receptor (TR) signaling pathway (AID 743065; active = well fitted curve in the direction sought with a large enough effect in the repeat runs; inconclusive = weak or mixed curves; inactive = no such curve, though single readings can be large; an effect the other way counts as inactive or inconclusive; note: nearly all actives have a fitted effect of over 55% in size; note: potency is the fitted concentration of half-maximal effect)
Summary of the method: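 GH3.TRE-Luc rat pituitary cells (two TREs driving luciferase) were dosed with compound, then stimulated with 1 nM T3 (final) for 23.5 h at 37 C. ONE-Glo luminescence was the read-out, with CellTiter-Fluor fluorescence as the cytotoxicity counter-screen.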

[2] = system: thyroid hormone receptor (rat, GH3 cells); test: qHTS assay to identify small molecule agonists of the thyroid receptor (TR) signaling pathway (AID 743066)
[3] = qHTS assay to identify small molecule antagonists of the estrogen receptor alpha (ER-alpha) signaling pathway - cell viability counter screen (AID 743074);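 note: HEK293 cells carrying ER-alpha-UAS-bla reporter stimulated with 17beta-estradiol; nearly all actives have a fitted effect of over 45% in size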; note: potency is the fitted concentration of half-maximal effect
[4] = qHTS assay to identify small molecule antagonists of the estrogen receptor alpha (ER-alpha) signaling pathway using the BG1 cell line - cell viability counter screen (AID 743081; active = well fitted curve in the direction sought with a large enough effect in the repeat runs; inconclusive = weak or mixed curves; inactive = no such curve, though single readings can be large; an effect the other way counts as inactive or inconclusive;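 note: compound given together with 17beta-estradiol as the ER stimulus; nearly all actives have a fitted effect of over 45% in size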; note: potency is the fitted concentration of half-maximal effect)
Aromatase (Homo sapiens) = Aromatase (Homo sapiens) (UniProt P11511); test: qHTS assay to identify aromatase inhibitors (AID 743083; active = well fitted curve in the direction sought with a large enough effect in the repeat runs; inconclusive = weak or mixed curves; inactive = no such curve, though single readings can be large; an effect the other way counts as inactive or inconclusive; note: nearly all actives have a fitted effect of over 55% in size; note: potency is the fitted concentration of half-maximal effect)
Sequence of Aromatase (Homo sapiens) (P11511 whole entry, looked up): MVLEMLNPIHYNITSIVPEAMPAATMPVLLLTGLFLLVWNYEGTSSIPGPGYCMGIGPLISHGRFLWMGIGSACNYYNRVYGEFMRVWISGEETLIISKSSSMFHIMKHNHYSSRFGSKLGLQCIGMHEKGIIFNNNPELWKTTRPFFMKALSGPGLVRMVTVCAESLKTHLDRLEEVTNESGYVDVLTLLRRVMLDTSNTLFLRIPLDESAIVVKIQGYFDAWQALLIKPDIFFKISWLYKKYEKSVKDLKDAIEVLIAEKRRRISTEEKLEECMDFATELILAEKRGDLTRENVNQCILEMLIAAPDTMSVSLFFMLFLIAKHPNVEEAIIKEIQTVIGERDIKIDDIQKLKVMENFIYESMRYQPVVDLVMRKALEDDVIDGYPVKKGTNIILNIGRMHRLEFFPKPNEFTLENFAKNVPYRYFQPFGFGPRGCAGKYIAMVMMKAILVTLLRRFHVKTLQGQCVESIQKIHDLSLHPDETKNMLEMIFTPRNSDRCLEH

[5] = biological target: Estrogen receptor (Homo sapiens) (UniProt P03372); test: qHTS assay to identify small molecule agonists of the estrogen receptor alpha (ER-alpha) signaling pathway (AID 743075);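 note: HEK293 GripTite cells with ER-alpha and UAS-driven beta-lactamase reporter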; note: potency is the fitted concentration of half-maximal effect
Sequence of Estrogen receptor (Homo sapiens) (P03372 whole entry, looked up): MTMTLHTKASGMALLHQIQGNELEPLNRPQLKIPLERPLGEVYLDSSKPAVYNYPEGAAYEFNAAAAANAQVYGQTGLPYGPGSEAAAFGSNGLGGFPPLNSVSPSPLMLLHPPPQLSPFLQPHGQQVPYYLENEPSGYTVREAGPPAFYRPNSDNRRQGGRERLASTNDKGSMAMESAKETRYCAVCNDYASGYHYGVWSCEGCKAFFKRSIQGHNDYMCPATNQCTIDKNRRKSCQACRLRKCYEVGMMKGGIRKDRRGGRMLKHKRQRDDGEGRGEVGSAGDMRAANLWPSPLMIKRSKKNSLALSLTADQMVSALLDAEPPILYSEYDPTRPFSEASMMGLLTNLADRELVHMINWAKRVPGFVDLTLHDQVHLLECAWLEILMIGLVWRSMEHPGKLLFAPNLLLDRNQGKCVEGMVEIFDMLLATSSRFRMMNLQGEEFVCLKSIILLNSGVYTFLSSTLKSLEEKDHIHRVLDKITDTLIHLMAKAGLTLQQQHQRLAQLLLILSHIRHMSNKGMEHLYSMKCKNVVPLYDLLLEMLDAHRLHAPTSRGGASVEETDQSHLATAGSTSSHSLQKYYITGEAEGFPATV

[6] = biological target: Estrogen receptor (Homo sapiens) (UniProt P03372); test: qHTS assay to identify small molecule agonists of the estrogen receptor alpha (ER-alpha) signaling pathway using the BG1 cell line (AID 743079; active = well fitted curve in the direction sought with a large enough effect in the repeat runs; inconclusive = weak or mixed curves; inactive = no such curve, though single readings can be large; an effect the other way counts as inactive or inconclusive; note: nearly all actives have a fitted effect of over 20% in size; note: potency is the fitted concentration of half-maximal effect)
[7] = qHTS assay to identify small molecule antagonists of the estrogen receptor alpha (ER-alpha) signaling pathway using the BG1 cell line (AID 743080); note: nearly all actives have a fitted effect of over 25% in size; note: potency is the fitted concentration of half-maximal effect
Summary of the method: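 Antagonist mode: compounds in DMSO were pinned onto BG1-Luc-4E2 cells alongside 17beta-estradiol agonist, incubated 21.5 h, and ERE-driven luciferase measured with ONE-Glo. Cytotoxicity was multiplexed using CellTiter-Fluor fluorescence.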

[8] = biological target: Estrogen receptor (Homo sapiens) (UniProt P03372); test: qHTS assay to identify small molecule antagonists of the estrogen receptor alpha (ER-alpha) signaling pathway (AID 743069; active = well fitted curve in the direction sought with a large enough effect in the signal ratio in the repeat runs, not every such curve was filed as active; inconclusive = weak or mixed curves, or effect the other way; inactive = no such curve, though single readings can be large or run the other way; the % refers to the signal ratio; note: potency is the fitted concentration of half-maximal effect)
Summary of the method: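 Beta-lactamase FRET fluorescence is read after 2 hr at room temperature with LiveBLAzer B/G substrate. Before that, ER-alpha-bla HEK293 cells sit 4 hr after plating, then receive compound plus 17beta-estradiol and incubate 18 hr at 37C.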

Measured: Potency

OCC(F)(F)F
inactive: [1] | [2] | [3] | [4] | Aromatase (Homo sapiens)

O=C1c2ccccc2C(=O)N1SC1CCCCC1
active: [1] 24.3 µM and 15.4 µM | Aromatase (Homo sapiens) 43.2 µM
not listed: [3] | [8]
inactive: all other assays above

CCCCC(CC)CN1CN(CC(CC)CCCC)CC(C)(N)C1 (configuration not stated)
not listed: [1]
inactive: all other assays above

C1CCC(SSC2CCCCC2)CC1
not listed: [3]
inactive: all other assays above

CC1(C)CCC[C@]2(C)[C@H]3CC(=O)O[C@]3(C)CC[C@@H]12
active: [1] 54.5 µM
not listed: Aromatase (Homo sapiens) | [8]
inactive: all other assays above

O=c1[nH]c(=O)n([C@H]2C[C@H](O)[C@@H](CO)O2)cc1F
active: [1] 0.75 µM | [3] 379 nM
not listed: [7] | [8]
inactive: all other assays above

CCOC(=O)Cn1cccc1-c1nc(-c2ccc(OC)cc2)c(-c2ccc(OC)cc2)s1
active: [1] 13.3 µM
not listed: [8]
inactive: all other assays above

CC/C=C\CCCCCO
inactive: [1] | [2] | [3] | [4]

CCCC[P+](C)(CCCC)CCCC
not listed: [5] | [6]
inactive: all other assays above

O=C(c1ccc(O)c(O)c1)c1ccc(O)cc1O
inactive: [2] | [3] | [7]
active: [8] 34.6 µM [inconclusive] | [5] 3.46 µM [inconclusive] | [6] 3.85 µM

CCc1cccc(CC)c1NC(=O)CN(CC(=O)O)CC(=O)O
not listed: [3]
inactive: all other assays above

O=C1OC2(c3ccc(O)cc3Oc3cc(O)ccc32)c2ccc(N=C=S)cc21
inactive: [1] | [2] | [3] | [4] | Aromatase (Homo sapiens)

CNc1ccc([N+](=O)[O-])cc1
active: [1] 27.4 µM | [6] 34.4 µM | [4] 48.7 µM | Aromatase (Homo sapiens) 12.2 µM
inactive: [2] | [8] | [3] | [5]

CC(C)=CCC1=C(O)c2ccccc2C(=O)C1=O
active: [1] 0.171 µM | [4] 54.2 µM
inactive: [2] | Aromatase (Homo sapiens)

C#C[C@]1(O)CC[C@H]2[C@@H]3[C@H](C)CC4=C(CCC(=O)C4)[C@H]3CC[C@@]21C
active: [1] 26.6 µM | [5] 0.0134 µM [inconclusive] | [6] 0.0038 µM
inactive: [3] | [7] | [4] | Aromatase (Homo sapiens)

Cc1ccc(O)c(O)c1
inactive: [2] | [3] | [6] | [7]
active: [1] 26.5 µM | [5] 53.4 µM [inconclusive] | Aromatase (Homo sapiens) 66.6 µM

COC1=C(OC)C(=O)C(CCCCCCCCCCO)=C(C)C1=O
inactive: [3] | [5] | [4]
active: Aromatase (Homo sapiens) 29.8 µM

CC(N=C(NC#N)Nc1ccncc1)C(C)(C)C (configuration not stated)
inactive: [2] | [3] | [4]

Cc1cccc(C(=O)O)c1O
not listed: [1]
inactive: all other assays above

CCCCN(CCCC)CC(O)c1cc(Cl)cc2c1-c1ccc(Cl)cc1/C2=C/c1ccc(Cl)cc1 (configuration not stated)
active: [6] 23.7 µM
inactive: [8] | [5] | [7] | [4] | Aromatase (Homo sapiens)

CCCCCCCCCCCCCCCC[N+](C)(C)CC
active: [3] 19 µM and 55.1 µM | [4] 54.6 µM | Aromatase (Homo sapiens) 9.44 µM and 8.66 µM
inactive: [5]

CCCCCC(C)OC(=O)COc1ccc(Cl)c2cccnc12 (configuration not stated)
inactive: [2] | [5] | [6] | [7] | [4]

O=C(/C=C/c1ccccc1)OC/C=C/c1ccccc1
active: [6] 30.6 µM
not listed: [1]
inactive: all other assays above

OC/C=C/CO
not listed: [1] | [5] | [6]
inactive: all other assays above

CCCCCC/C=C\CCCCCCCC(=O)O
not listed: [1] | [2]
inactive: all other assays above

S=C([S-])NCCNC(=S)[S-].S=C([S-])NCCNC(=S)[S-].[Mn+2].[Zn+2]
inactive: [2] | Aromatase (Homo sapiens)

CC1=CCC(=C(C)C)CC1
active: [6] 68.6 µM
not listed: [1] | [2]
inactive: all other assays above

C=CC(=O)Nc1cc2c(Nc3ccc(F)c(Cl)c3)ncnc2cc1OCCCN1CCOCC1
inactive: Aromatase (Homo sapiens)
active: [5] 23.9 µM [inconclusive] | [6] 29.8 µM

O=C(O)CN(CCN(CC(=O)O)CC(=O)O)CC(=O)O
inactive: [3] | [4] | Aromatase (Homo sapiens)

Oc1c(I)cc(Cl)c2cccnc12
inactive and 27.3 µM (active): Aromatase (Homo sapiens)
inactive: [2] | [4]

CC[C@H](C)COC(=O)/C=C/c1ccc(N=Cc2ccc(OC)cc2)cc1
inactive: [2] | [5] | [4]
active: [6] 2.73 µM

Cc1nc2n(c(=O)c1CCN1CCC(c3noc4cc(F)ccc34)CC1)CCCC2
not listed: [1] | [4] | [7]
inactive: all other assays above

O=C1C(c2[nH]c3ccc(S(=O)(=O)O)cc3c2O)=Nc2ccc(S(=O)(=O)O)cc21
inactive: [2] | [3] | [4] | Aromatase (Homo sapiens)

CC(C)OC(=O)C(O)(CC(=O)O)CC(=O)O
not listed: [1] | [2]
inactive: all other assays above

CCC(=O)C(=O)CC
inactive: [2] | [3] | [4]

Cc1c(F)c(N2CCNC(C)C2)cc2c1c(=O)c(C(=O)O)cn2C1CC1 (configuration not stated)
not listed: [1] | [2]
inactive: all other assays above

Oc1cc(Cl)cc(Cl)c1Cl
inactive: [2] | [5] | [7]

CCCCCCCCCCOC(=O)c1ccccc1C(=O)OCCCCCCCC
not listed: [1]
inactive: all other assays above

Cc1ccc(N/N=c2\c(=O)cc/c(=N\Nc3ccc(S(=O)(=O)O)cc3)c2=O)c(C)c1
active: [4] 54.5 µM
not listed: [1]
inactive: all other assays above

COc1cc(C)ccc1O
inactive: [2] | [3] | [6] | [7] | Aromatase (Homo sapiens)

CN(C)Cc1cc(C(C)(C)C)c(O)c(C(C)(C)C)c1
inactive: [2] | [3] | Aromatase (Homo sapiens)

Cc1c(C)c([N+](=O)[O-])c(C(C)(C)C)c([N+](=O)[O-])c1C
inactive: [8] | [5] | [6] | [7] | [4]

Cc1cc(C)c(/C=C2\C(=O)Nc3ccccc32)[nH]1
active: [8] 26.8 µM [inconclusive]
inactive: [2] | [3] | [6] | Aromatase (Homo sapiens)

Clc1sc(Cl)c(Cl)c1Cl
not listed: [1] | [2]
inactive: all other assays above

C#CC1(O)CC[C@H]2[C@@H]3CCC4=CCCC[C@@H]4[C@H]3CC[C@@]21C (some centres not stated)
inactive and 61.1 µM (active): Aromatase (Homo sapiens)
inactive: [8] | [3] | [7] | [4]
active: [5] 57.4 nM [inconclusive] and 77.6 nM [inconclusive] | [6] 40.3 nM and 21.7 nM

Nc1cc(Cl)c(O)c(Cl)c1
not listed: [1] | [8]
inactive: all other assays above

Cc1ccc(-c2ccccc2)cc1
inactive: [2] | [3] | [4] | Aromatase (Homo sapiens)

CC1(C)CCC[C@]2(C)[C@H]3CCO[C@]3(C)CC[C@@H]12
inactive: [3] | [4] | Aromatase (Homo sapiens)

C#C[C@]1(OC(C)=O)CC[C@H]2[C@@H]3CCC4=C[C@@H](OC(C)=O)CC[C@@H]4[C@H]3CC[C@@]21C
inactive: [3] | [4] | Aromatase (Homo sapiens)
active: [5] 0.0085 µM [inconclusive] | [6] 0.7 nM and 4.7 nM | [7] 33.5 µM

CCC(C)n1ncn(-c2ccc(N3CCN(c4ccc(OC[C@H]5CO[C@](Cn6cncn6)(c6ccc(Cl)cc6Cl)O5)cc4)CC3)cc2)c1=O (some centres not stated)
active: [7] 13.3 µM
inactive: [3] | [5] | [4] | Aromatase (Homo sapiens)

C/C=C/C=C/COC(=O)C(C)C
inactive: [2] | [3] | [4]
active: Aromatase (Homo sapiens) 68.6 µM

O=C(/C=C/c1ccc(O)c(O)c1)O[C@@H](C(=O)O)[C@@H](OC(=O)/C=C/c1ccc(O)c(O)c1)C(=O)O
inactive: [2] | [3] | [4] | Aromatase (Homo sapiens)

Nc1nc2c(ncn2COCCO)c(=O)[nH]1
not listed: [1] | [2]
inactive: all other assays above
